# Laboratory results published in PubChem BioAssay AID651610 (Broad Institute, 2012).
# Out of some 360,000 compounds screened, about 3,900 (1.1%) were called active.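 Rule for the calls: active = mean replicate inhibition score of at least 50 and every replicate individually at or above 50; inconclusive = only one of the two criteria met; inactive = mean below 50 and not all replicates reaching 50.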 Shown is part of a subset that was picked to be rich in actives.
# Experiment: inhibitors of HIV-1 Env-driven cell-cell fusion, primary screen, HeLa-JRFL effector, CEM21 target cells, luciferase (AID 651610);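 note: 0% = plate neutral controls and 100% = maraviroc near 300 nM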
# Settings: hits give high values; at 16.7 µM unless noted
row,SMILES,inhibition
1,CC(=O)c1ccc(S(=O)(=O)N2CCN(c3nc4c(C)c(C)ccc4cc3C#N)CC2)cc1,82.5% [at 12.3 µM] (active)
2,C[C@@H]1CCCCO[C@@H](CN(C)S(=O)(=O)c2ccc(F)cc2)[C@@H](C)CN([C@@H](C)CO)C(=O)c2cc(NC(=O)Nc3ccc(F)cc3)ccc2O1,-9.74% (inactive)
3,C[C@H](CO)N1C[C@H](C)[C@H](CN(C)Cc2ccncc2)Oc2ncc(C#Cc3cccc(F)c3)cc2C1=O,7.42% (inactive)
4,Cc1cccnc1C(NC(=O)C1CCN(Cc2ccc(Cl)c(Cl)c2)CC1)c1ccc(Cl)cc1 (stereo unspecified),62.7% [at 12.3 µM] (active)
5,CC[C@]1(C(=O)OC)[C@H]2C(=O)N(Cc3ccccc3)C(=O)[C@H]2[C@H]2CN=C(SCc3ccc(C#N)cc3)N21,87.6% [at 12.3 µM] (active)
6,CO[C@@H]1CN(C)C(=O)c2ccc(NC(=O)c3ccc(F)cc3)cc2OC[C@H](C)NC[C@@H]1C,-0.21% (inactive)
7,FC(F)(F)c1ccc(-n2cn[nH]c2=S)cc1,2.89% [at 12.3 µM] (inactive)
8,C[C@H](CO)N1C[C@H](C)[C@H](CN(C)S(=O)(=O)c2ccc(F)cc2)Oc2ncc(-c3ccc(F)cc3)cc2C1=O,24.9% (inactive)
9,COc1cccc2c1C(=O)c1c(O)c3c(c(O)c1C2=O)CC(O)(C(C)=NNC(=O)c1ccc(Cl)c(Cl)c1)CC3OC1CC(N)C(O)C(C)O1 (stereo unspecified),86% [at 12.3 µM] (active)
10,Cc1nn(Cc2ccc(Cl)c(Cl)c2)c(C)c1NC(=O)c1cc(C2CC2)on1,-1.78% [at 12.3 µM] (inactive)
11,COc1ccc(CNCCCNCc2ccc(OC)c(OC)c2)cc1OC,-12.6% [at 12.3 µM] (inactive)
12,Cc1ccc2nc(-c3ccc(Br)cc3)cn2c1,34.5% [at 12.3 µM] (inactive)
13,CC(=O)N1C[C@@H](CO)[C@@H](N(C)C(=O)C(C)(C)C)C[C@H]1c1ccccc1Br,-6.57% [at 12.3 µM] (inactive)
14,Cc1cccc(CS(=O)(=O)c2ncc(Cl)c(C(=O)Nc3ccc(F)cc3)n2)c1,-12.3% [at 12.3 µM] (inactive)
15,CN1CCN(C(=O)C[C@H]2CC[C@@H](NC(=O)c3ccc4c(c3)OCO4)[C@H](CO)O2)CC1,-2.25% (inactive)
16,C[C@H]1CN([C@@H](C)CO)C(=O)Cc2cc(NC(=O)Cc3ccccc3)ccc2O[C@H]1CN(C)S(=O)(=O)c1cccs1,98.7% [at 12.3 µM] (active)
17,CNC[C@H]1Oc2c(NC(=O)C3CC3)cccc2C(=O)N([C@@H](C)CO)C[C@@H]1C,-1.43% (inactive)
18,C[C@H](CO)N1C[C@H](C)[C@@H](CN(C)S(=O)(=O)c2ccccc2)Oc2c(NC(=O)c3ccc(-c4nccs4)cc3)cccc2C1=O,-55.7% (inactive)
19,CCN1C[C@@H]2[C@@H]3C(=O)N(Cc4ccccc4)C(=O)[C@@H]3[C@](C)(C1=O)N2C(=O)c1ccc(C(C)(C)C)cc1,-9.05% [at 12.3 µM] (inactive)
20,CCOC(=O)CNC(=O)N(C)[C@H]1C[C@H]2c3[nH]c4c(-c5ccc6c(c5)OCO6)cccc4c3CCN2C(=O)[C@H]1[C@H](C)O,-112% [at 12.3 µM] (inactive)
21,COc1ccccc1CNC(=O)C[C@H]1C[C@@H]2c3cc(NC(=O)c4ccc5c(c4)OCO5)ccc3O[C@@H]2[C@H](CO)O1,4.06% (inactive)
22,O=C(C[C@H]1CC[C@H]2[C@@H](COC[C@@H](O)CN2Cc2nccs2)O1)NCc1ccccc1Cl,6.96% (inactive)

row,SMILES,inhibition
1,COCC(=O)N1C[C@@H](C)[C@H](OC)CN(C)C(=O)c2ccc(NC(=O)c3ccc(OC)cc3)cc2OC[C@@H]1C,58.2% (active)
2,COc1ccc2c3c(n(C)c2c1)[C@@H](CO)N(C(C)=O)CC31CCN(C(=O)C2CC2)CC1,3.46% (inactive)
3,NC(c1ccccc1)c1csc(NC(=O)Nc2cccc(C(F)(F)F)c2)n1 (stereo unspecified),39.2% [at 12.3 µM] (inactive)
4,COc1ccc(C(CNC(=O)c2cccc(NS(=O)(=O)c3ccc(C)c(F)c3)c2)N2CCCC2)cc1 (stereo unspecified),-23.5% [at 12.3 µM] (inactive)
5,C[C@@H]1CN([C@H](C)CO)C(=O)c2c(c3ccccc3n2C)-c2ccccc2CO[C@H]1CN(C)C(=O)c1ccncc1,1.26% (inactive)
6,Cc1noc(C)c1NC(=O)N[C@@H]1CC[C@H](CCNC(=O)C2CCC2)O[C@@H]1CO,5.86% (inactive)
7,COc1ccccc1C(=O)COC(=O)CNS(=O)(=O)c1ccc(NC(C)=O)cc1,-8.08% [at 12.3 µM] (inactive)
8,O=C(C[C@@H]1C[C@H]2c3cc(NC(=O)Nc4ccccc4)ccc3O[C@H]2[C@@H](CO)O1)NC1CCCCC1,6.41% (inactive)
9,Cc1noc(C)c1S(=O)(=O)N(C)C[C@@H]1OCc2ccccc2-c2ccccc2C(=O)N([C@@H](C)CO)C[C@H]1C,28.5% (inactive)
10,C[C@@H]1CCCCO[C@H](CN(C)C(=O)Nc2ccc(C(F)(F)F)cc2)[C@@H](C)CN([C@@H](C)CO)C(=O)c2cc(NS(=O)(=O)c3cccs3)ccc2O1,3.25% (inactive)
11,CC[C@]1(C(=O)OC)[C@H]2C(=O)N(C)C(=O)[C@H]2[C@H]2CN(C)C(=NCc3ccccc3)N21,-17.3% [at 12.3 µM] (inactive)
12,C[C@@H]1CN([C@@H](C)CO)C(=O)Cc2cc(NS(=O)(=O)c3ccc(Cl)cc3)ccc2O[C@H]1CN(C)Cc1ccc(C(F)(F)F)cc1,77.5% (active)
13,CS(=O)(=O)N1[C@H](C#N)[C@H](c2ccc(C#CC3CCCC3)cc2)[C@H]1CO,1.54% (inactive)
14,C/C(=N/NC(=O)c1ccncc1)c1ccc2c(c1)OCO2,-13.1% [at 12.3 µM] (inactive)
15,COc1ccc(S(=O)(=O)N(C)C[C@@H]2OCCCC[C@H](C)Oc3ccc(NC(=O)NC(C)C)cc3C(=O)N([C@@H](C)CO)C[C@@H]2C)cc1,8.34% (inactive)
16,Cc1ccc(S(=O)(=O)N2C[C@@H]3CCCC[C@@H]3[C@@H](C)[C@H]2c2cn(Cc3ccccc3)c3ccc(F)cc23)cc1,77% [at 12.3 µM] (active)
17,C[C@@H]1CN([C@@H](C)CO)C(=O)c2cc(NS(=O)(=O)c3cn(C)cn3)ccc2O[C@@H](C)CCCCO[C@H]1CN(C)S(=O)(=O)c1cn(C)cn1,2.07% (inactive)
18,C[C@@H]1CN([C@H](C)CO)C(=O)Cc2cc(NS(=O)(=O)c3ccc(Cl)cc3)ccc2O[C@H]1CN(C)S(=O)(=O)c1cccs1,-4.91% (inactive)
19,CN(C)C(=O)c1cccc(-c2cnc3sc(NCc4ccc5c(c4)OCO5)nn23)c1,68.4% [at 12.3 µM] (active)
20,CN1C(=O)c2cc(NC(=O)c3ccc4c(c3)OCO4)ccc2OC[C@@H]2O[C@H](CC(=O)O)CC[C@H]21,-18.9% (inactive)
21,O=C(N/N=C\c1cc2c(cc1Cl)OCO2)c1ccc(Br)s1,-61.6% [at 12.3 µM] (inactive)
22,CC(C)NC(=O)N(C)C[C@H]1Oc2ccc(NS(=O)(=O)c3cn(C)cn3)cc2CC(=O)N([C@@H](C)CO)C[C@H]1C,-7.65% (inactive)

row,SMILES,inhibition
1,CCC(=O)N[C@H]1C=C[C@@H](CC(=O)NCC2CCCCC2)O[C@H]1CO,4.15% (inactive)
2,CSCc1nnc(NC(=O)c2ccc(S(=O)(=O)N3CCCCC3C)cc2)o1 (stereo unspecified),-0.826% [at 12.3 µM] (inactive)
3,CCCCC1(C(=O)OCC)NC(c2ccc(O)cc2)C2C(=O)N(c3ccccc3)C(=O)C21 (stereo unspecified),2.85% [at 12.3 µM] (inactive)
4,CC1CCN(C(=O)c2ccc3c(c2)NC(=O)CN3)CC1,1.27% [at 12.3 µM] (inactive)
5,C[C@@H]1CN([C@H](C)CO)C(=O)c2cccc(NS(C)(=O)=O)c2O[C@@H]1CN(C)C(=O)Nc1cccc2ccccc12,-1.18% (inactive)
6,c1ccc(Cc2c(-c3ccco3)nc3c4ccccc4ccn23)cc1,65.9% [at 12.3 µM] (active)
7,CCC(=O)Nc1ccc2c(c1)OC[C@H](C)N(Cc1ccccc1F)C[C@H](C)[C@@H](OC)CN(C)C2=O,27.1% (inactive)
8,CC1=C(C(=O)N2CCOCC2)CC(CC(=O)NCC2CCCCC2)C(=O)N1Cc1ccc(F)cc1 (stereo unspecified),6.87% [at 12.3 µM] (inactive)
9,O=C(C[C@@H]1CC[C@H](NC(=O)Nc2cc(F)ccc2F)[C@H](CO)O1)NCc1ccncn1,1.2% (inactive)
10,COc1ccccc1S(=O)(=O)Nc1ccc2c(c1)C(=O)N(C)C[C@@H](OC)[C@@H](C)CN[C@@H](C)CO2,61.2% (active)
11,C[C@H]1CN([C@@H](C)CO)C(=O)c2ccccc2-c2ccccc2CO[C@H]1CN(C)S(=O)(=O)c1cccc(C#N)c1,56.8% (active)
12,C[C@H](NC(=O)C[C@@H]1CC[C@H](NC(=O)CN2CCOCC2)[C@H](CO)O1)c1ccccc1,-13.9% (inactive)
13,Cc1cccc(NC(=O)c2nc[nH]c2C(=O)NCC(=O)OCc2ccccc2)c1,55.2% [at 12.3 µM] (active)
14,O=C(N[C@@H]1C=C[C@H](CC(=O)N2CCCCC2)O[C@H]1CO)c1cccc(F)c1,2.78% (inactive)
15,Cc1noc(C)c1S(=O)(=O)Nc1cc(C(F)(F)F)ccc1N1CCOCC1,22.4% [at 12.3 µM] (inactive)
16,Cc1cc(C)cc(NC(=S)NCCc2c[nH]c3ccccc23)c1,2.48% [at 12.3 µM] (inactive)
17,Cc1ccc(-c2csc(NC(=O)C3=COCCO3)n2)cc1C,55.4% [at 12.3 µM] (active)
18,C/C=C/c1ccc([C@@H]2[C@@H](CO)N(C(=O)CN(C)C)C23CN(C(=O)C2CCCC2)C3)cc1,25.3% (inactive)
19,c1ccc(CNc2ncnc3[nH]ncc23)cc1,27.4% [at 12.3 µM] (inactive)
20,COc1ccc(N(CC(=O)Nc2ccc(C)cc2C)S(=O)(=O)c2ccccc2[N+](=O)[O-])c(OC)c1,31.2% [at 12.3 µM] (inactive)
21,C[C@@H]1CCCCO[C@@H](CN(C)S(=O)(=O)c2ccc(F)cc2)[C@@H](C)CN([C@@H](C)CO)C(=O)c2cc(NC(=O)Nc3ccc4c(c3)OCO4)ccc2O1,-5.81% (inactive)
22,CNC[C@H]1Oc2ncc(-c3ccccc3F)cc2C(=O)N([C@H](C)CO)C[C@H]1C,10.5% (inactive)
